This is a sample that favours compounds with a hit; in the whole collection about 2.7% have one here.
LDHA inh: inhibitors of human lactate dehydrogenase A; P00338; purified LDHA, NADH/diaphorase-resazurin fluorescence; stronger effect = lower value; activity change, % (values are at about 110 or 230 µM); 480,000 compounds, 0.15% hits; AID 1347041; in the data active means activity change below about -30%; inconclusive means mostly about -25% to -30%
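Resorufin fluorescence (ex540/em590), read at 0 and 20 min after diaphorase/resazurin addition, reports the NADH left after a 5 min room-temperature reaction of 2 nM human LDH5 with 0.06 mM NADH and 0.2 mM pyruvate.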
ERG Ets-DNA blk: inhibitors of human ERG Ets domain-DNA interaction. P11308. fluorescence polarization, His-ERG Ets domain / labelled DNA. Potency, µM (series often up to 76.9 µM), most hits filed as inhibitors. AID 624246. 370,000 compounds, 0.028% hits; active means well fitted inhibition curve with a large enough effect in the polarisation, with a control signal flat; inconclusive means small, poorly fitted or top-dose-only effect, or effect the other way, or a change in a side signal; inactive means no such curve, though single readings can be large or run the other way; the % refers to the polarisation;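 further: polarization taken with two DNA probes labelled with fluorescein and Texas red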
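His-tagged ERG Ets domain (1 uM in the protein solution; 300mM KCl, 50mM Tris-HCl, 1mM EDTA, 1mM DTT, pH 7.5) received compound, then a probe mix of 5 nM fluorescein-DNA and 100nM Texas-615-DNA. Fluorescence polarization was read for both dyes.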
Nrf2 inh: blocks Nrf2 signaling. A549 ARE-Fluc reporter, luciferase luminescence, 18-24 h. Potency, µM (titrated, usually from 46 µM), most hits filed as inhibitors. 360,000 compounds, 2.1% hits. AID 504444; further: nearly all actives have a fitted effect of over 60% in size
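Cells were seeded and rested 2 h, then exposed to compounds for 18-24 h. CellTiter-Fluor was read first as a viability measure. BugLite was added 15 min before the final luminescent read of ARE-luciferase activity in A549 cells.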
A549 tox: kills or reduces viability of A549 cells in Nrf2 counter-screen | A549 ARE-Fluc cells, CellTiter-Fluor viability, 18-24 h | Potency, µM (top dose mostly 46 µM), usual class: inhibitors | 390,000 compounds, 0.16% hits | AID 504648
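Cytotoxicity counterscreen: CellTiter-Fluor fluorescence was measured in A549 ARE_Fluc cells after 18-24 h of compound exposure in a concentration series. The subsequent BugLite luminescent read reports ARE-luciferase activity.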
Nrf2 activator: activators of Nrf2 (ARE) signaling. AREc32 ARE-luciferase reporter (MCF7-derived line), luminescence, 24 h. Potency, µM (highest dose often 46.1 µM), hits mostly activators. 410,000 compounds, 0.31% hits; further: nearly all actives have a fitted effect of over 65% in size
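ARE-driven firefly luciferase activity in AREc32 cells measured after a 24 hr compound exposure at 37 deg C, using Steady-Glo reagent and a 30 min room-temperature hold.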
ALOX12 inh: blocks human arachidonate 12S-lipoxygenase. P18054. purified 12hLO, xylenol orange hydroperoxide absorbance. Potency, µM (top dose mostly 108 µM), usual class: inhibitors. 580,000 compounds, 1.1% hits
Target sequence (P18054 whole entry, looked up): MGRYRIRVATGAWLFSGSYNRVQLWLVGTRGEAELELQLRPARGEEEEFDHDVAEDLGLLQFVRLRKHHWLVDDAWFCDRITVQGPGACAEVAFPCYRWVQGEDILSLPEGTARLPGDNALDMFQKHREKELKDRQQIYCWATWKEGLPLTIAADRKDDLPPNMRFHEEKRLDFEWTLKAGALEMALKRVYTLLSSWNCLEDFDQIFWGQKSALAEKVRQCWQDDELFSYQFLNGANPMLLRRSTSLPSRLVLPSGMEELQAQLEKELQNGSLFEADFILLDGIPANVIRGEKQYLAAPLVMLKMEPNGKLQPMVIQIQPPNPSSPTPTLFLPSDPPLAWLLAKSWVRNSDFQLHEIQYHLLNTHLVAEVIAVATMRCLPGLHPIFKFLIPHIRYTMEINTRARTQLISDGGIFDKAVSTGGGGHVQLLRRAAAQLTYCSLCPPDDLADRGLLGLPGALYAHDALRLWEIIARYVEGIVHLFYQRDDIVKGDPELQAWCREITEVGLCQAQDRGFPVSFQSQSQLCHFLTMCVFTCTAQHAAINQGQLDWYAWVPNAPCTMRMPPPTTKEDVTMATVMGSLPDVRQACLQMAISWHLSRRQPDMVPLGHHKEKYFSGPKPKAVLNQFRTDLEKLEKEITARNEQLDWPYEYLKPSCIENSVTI
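Purified human 12hLO (150 nM final) in 25 mM Hepes, 0.01% Triton X-100, pH 7.0 was preincubated 15 min at room temperature with compound. Then 40 uM arachidonic acid was added, 30 min. Hydroperoxide was read by Fe-XO absorbance ratio 573/405 nm.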
Numbers stand for hits; 0 = inactive; ? = inconclusive; - = no result shown; ! = repeats disagree; [ ] = another dose, or the depositor's remark. Unless noted, the call rests on the fitted dose curve; in most records, active means well fitted curve in the direction sought with a large enough effect; inconclusive means small, poorly fitted or top-dose-only effect, or another doubt; inactive means no such curve, though single readings can be large; an effect the other way counts as inactive or inconclusive.

SMILES	LDHA inh	ERG Ets-DNA blk	Nrf2 inh	A549 tox	Nrf2 activator	ALOX12 inh
Cc1nc(-c2ccc(C(=O)Nc3cccc(Br)c3)cc2)cs1	0	0	12µM	?	0	0
Cc1ccc(C(=O)Nc2ccc(CC(=O)O)cc2)o1	0	0	?	0	0	0
O=C(NC1CCCCC1)C(c1ccc(-c2ccccc2)cc1)n1c(=O)c(-c2ccco2)nc2ccccc21 (configuration not stated)	0	-	-	-	-	44.7µM
Oc1ccc(N=Cc2cccc3ccccc23)cc1	0	-	-	-	-	?
CCOc1cc(/C=C/c2ccc3ccccc3n2)ccc1O	0	-	-	-	-	?
CC1CSc2ccc(S(=O)(=O)N3CCN(c4ccccc4F)CC3)cc2NC1=O (configuration not stated)	0	-	-	-	-	0
Cc1cnc(NC(=O)c2nn(Cc3ccccc3)c(=O)c3ccccc23)s1	0	-	-	-	-	?
CCOc1ccccc1C(=O)NC1CCN(c2cc(-c3cccs3)[nH]n2)C1 (configuration not stated)	-	-	-	-	-	0
CC1Sc2ccc(C(=O)NNC(=O)CSc3cccc4cccnc34)cc2NC1=O (configuration not stated)	0	-	-	-	-	7.94µM
C/C(=N/OCC(=O)Nc1ccccc1)c1cccs1	0	0	-	0	0	0
Cc1noc(C)c1CNCC1(COc2cccnc2)C[C@@H](O)[C@@H](O)C1 (some centres not stated)	-	-	-	-	-	12.6µM
Cc1cc([N+](=O)[O-])nn1CCCC(=O)Nc1sc2c(c1C(N)=O)CCCC2	0	0	?	0	0	45µM
COc1ccccc1C(C1=C(O)CC(C)(C)CC1=O)C1=C(O)CC(C)(C)CC1=O	0	-	-	-	-	?
O=C(N/N=C/c1cc([N+](=O)[O-])ccc1O)c1cccc2cc[nH]c12	0	0	23µM	?	0	0
COc1ccc2nc(S(=O)Cc3ncc(C)c(OC)c3C)[nH]c2c1 (configuration not stated)	0	0	0	0	0	22µM!
O=C(/C=C/c1cccc(Cl)c1)c1ccc(OC(F)F)cc1OC(F)F	0	-	-	-	-	0
S=C1NC[C@H](c2ccccc2)N1CCCCC1CCCCC1	0	0	0	0	0	35.5µM
O=C(CCc1ncc(-c2ccc(Cl)cc2)o1)Nc1ccc(F)cc1	0	-	-	-	-	0
CC(OC(=O)/C=C/c1cccc2ccccc12)C(=O)NC(N)=O (configuration not stated)	0	-	-	-	-	?
CN(C)S(=O)(=O)c1ccc(NC(=O)CSc2nc3ccccc3n2-c2ccccc2)cc1	0	0	21µM	0	0	0
C[C@@H](NS(C)(=O)=O)c1onc(-c2cccnc2)c1C(=O)O	-	-	-	-	-	56µM
Cc1[nH]c2ccccc2c1C(c1ccc(O)cc1)c1c(C)[nH]c2ccccc12	0	-	-	-	-	14.1µM
C=CCn1c(O)c(N=NC(=S)Nc2ccccc2F)c2ccccc21	0	0	?	?	0	0
C(=NN1CCCCCC1)c1ccc2ccccc2n1	0	0	18µM	0	0	?
O=C(CCCN1C(=O)/C(=C/c2ccc3c(c2)OCO3)SC1=S)Nc1ccc(C(=O)O)cc1	0	0	10µM	0	0	14µM
SMILES	LDHA inh	ERG Ets-DNA blk	Nrf2 inh	A549 tox	Nrf2 activator	ALOX12 inh
O=C(O)CCCC(=O)Nc1ccc(OCc2nc3ccccc3s2)cc1	0	0	?	0	0	?
CC(C)c1ccc2oc(-c3ccc(N)cc3O)nc2c1	0	-	-	-	-	35.5µM
CCCCCNC(=O)c1cc2c(=O)n3ccccc3nc2n1C	0	0	18µM	0	0	0
Clc1cccc(C2Nc3cccc4cccc(c34)N2)c1	0	0	0	0	0[9.22 µM]	3.55µM
Cc1cncnc1C1CCN(c2cc(C3CC(N)C3)ncn2)CC1 (configuration not stated)	-	-	-	-	-	14.1µM
COc1ccc(C(=O)/C=C/c2ccc(OCC#N)c(OC)c2)cc1	0	-	-	-	-	?
C=CCN(CC=C)S(=O)(=O)c1ccc(NC(=S)NC(=O)c2ccc(-c3ccccc3)cc2)cc1	0	0	-	0	0	3.16µM
Cc1ccccc1Nc1nc(NCc2ccco2)nc2c1cnn2-c1ccccc1	0	-	-	-	-	?
COc1ccc(Nc2nnc(SCC(=O)/C=C3/N(C)c4ccccc4C3(C)C)s2)cc1	0	0	23.1µM	?	0	0
O=c1cc(O)nc(-c2ccc(Cl)cc2)s1	0	0	?	0	0	45µM
O=C1C(n2ccc3ccccc32)c2cccc(F)c2N1Cc1ccc(C(F)(F)F)cc1 (configuration not stated)	-	-	-	-	-	44.7µM
CCC(CC)NC(=O)COC(=O)c1cc(SC)ccc1Cl	0	13µM	0	0	0	0
CCCCCCCCCCCCCCCC[n+]1ccc(/C=N/O)cc1	0	0	16.4µM	0	0	?
CCOc1ccc(N(CC)C(=O)c2cc3c(s2)-c2ccc(Cl)cc2SC3)cc1	0	0	16µM	?	0	0
O=C(COC(=O)CCC(=O)c1ccc(F)cc1)Nc1cccc(S(=O)(=O)N2CCOCC2)c1	0	0	0	0	0	0
O=C(Cn1cnc2ccccc21)Nc1ccc2c(c1)OCCCO2	0	0	13µM	0	0	0
CCOC(=O)c1c(S(=O)(=O)N2CCCCC2)nn(C)c1C	0	-	-	-	-	?
CCn1c(-c2csc(C(C)C)c2)n[nH]c1=S	0	0	0	0	0	?
Cc1ccc2cc(CSc3nnc(C(F)(F)F)n3C)c(Cl)nc2c1C	0	-	-	-	-	0
O=C(COc1cccc(Cl)c1)N(Cc1ccco1)c1ccccn1	0	-	-	-	-	0
CCOC(=O)CCCNC(=S)Nc1c(C)cccc1C	0	-	-	-	-	?
NC1=NC[C@H](c2ccccc2)N1CCCCC1CCCCC1	0	0	0	0	0	?

Bioassay records deposited in PubChem by National Center for Advancing Translational Sciences (NCATS).
